# Source: the supplement of paper PMC8728848
# This excerpt belongs to a sample that is enriched for the strongest signals.
# B1: Sialidase (Vibrio cholerae), P37060 (protein)
# chain: GAMALFDYNATGDTEFDSPAKQGWMQDNTNNGSGVLTNADGMPAWLVQGIGGRAQWTYSLSTNQHAQASSFGWRMTTEMKVLSGGMITNYYANGTQRVLPIISLDSSGNLVVEFEGQTGRTVLATGTAATEYHKFELVFLPGSNPSASFYFDGKLIRDNIQPTASKQNMIVWGNGSSNTDGVAAYRDIKFEIQGDALNGSMALFDYNATGDTEFDSPAKQGWMQDNTNNGSGVLTNADGMPAWLVQGIGGRAQWTYSLSTNQHAQASSFGWRMTTEMKVLSGGMITNYYANGTQRVLPIISLDSSGNLVVEFEGQTGRTVLATGTAATEYHKFELVFLPGSNPSASFYFDGKLIRDNIQPTASKQNMIVWGNGSSNTDGVAAYRDIKFEIQGDLQALGMALFDYNATGDTEFDSPAKQGWMQDNTNNGSGVLTNADGMPAWLVQGIGGRAQWTYSLSTNQHAQASSFGWRMTTEMKVLSGGMITNYYANGTQRVLPIISLDSSGNLVVEFEGQTGRTVLATGTAATEYHKFELVFLPGSNPSASFYFDGKLIRDNIQPTASKQNMIVWGNGSSNTDGVAAYRDIKFEIQGD
# What was measured:
# Experiment in all cases: glycan array binding signal (z-score within array); higher = stronger binding
# Conditions in all cases: glycan notation: IUPAC condensed, linker removed
# [1] = target: Fuc(a1-2)[Gal(a1-3)]Gal(b1-4)Glc
# How it was run: (§1)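 The binding signal is a Z-score computed within each array and averaged over linkers. Arrays of the same protein sequence at different concentrations or buffers were also averaged together. Data originate from 3228 arrays in the Consortium for Functional Glycomics database, kept only where the protein sequence was available.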
# Fuc(a1-3)GlcNAc = target: Fuc(a1-3)GlcNAc
# How it was run: as §1
# [2] = target: Fuc(a1-3)[GalNAc(b1-4)]GlcNAc
# How it was run: as §1
# Gal(a1-3)GalNAc = target: Gal(a1-3)GalNAc
# How it was run: as §1
# Gal(b1-3)GalNAc = target: Gal(b1-3)GalNAc
# How it was run: as §1
# [3] = target: Gal(b1-3)GalNAc(b1-4)[Neu5Ac(a2-3)]Gal(b1-4)Glc
# How it was run: as §1
# [4] = target: Gal(b1-3)GlcNAc(b1-3)Gal(b1-4)GlcNAc
# How it was run: as §1
# [5] = target: Gal(b1-3)[Fuc(a1-4)]GlcNAc
# How it was run: as §1
# Gal3S(b1-3)GalNAc = target: Gal3S(b1-3)GalNAc
# How it was run: as §1
# Gal6S(b1-4)GlcNAc = target: Gal6S(b1-4)GlcNAc
# How it was run: as §1
# [6] = target: GalNAc(b1-4)GlcNAc(b1-2)Man(a1-3)[GalNAc(b1-4)GlcNAc(b1-2)Man(a1-6)]Man(b1-4)GlcNAc(b1-4)GlcNAc
# How it was run: as §1
# GlcA(b1-6)Gal = target: GlcA(b1-6)Gal
# How it was run: as §1
# [7] = target: GlcNAc(a1-4)Gal(b1-4)GlcNAc(b1-3)Gal(b1-4)Glc
# How it was run: as §1
# [8] = target: GlcNAc(b1-2)Man(a1-3)[GlcNAc(b1-2)Man(a1-6)]Man(b1-4)GlcNAc(b1-4)[Fuc(a1-6)]GlcNAc
# How it was run: as §1
# [9] = target: GlcNAc(b1-3)Gal(b1-4)GlcNAc(b1-3)Gal(b1-4)GlcNAc
# How it was run: as §1
# [10] = target: GlcNAc(b1-4)GlcNAc(b1-4)GlcNAc(b1-4)GlcNAc(b1-4)GlcNAc
# How it was run: as §1
# Kdn(a2-3)Gal(b1-3)GalNAc = target: Kdn(a2-3)Gal(b1-3)GalNAc
# How it was run: as §1
# [11] = target: Man(a1-2)Man(a1-3)[Man(a1-2)Man(a1-6)]Man(a1-6)[Man(a1-2)Man(a1-2)Man(a1-3)]Man(b1-4)GlcNAc(b1-4)GlcNAc
# How it was run: as §1
# Man(a1-3)[Man(a1-6)]Man = target: Man(a1-3)[Man(a1-6)]Man
# How it was run: as §1
# [12] = target: Neu5Ac(a2-3)Gal(b1-3)GalNAc(b1-3)Gal(a1-4)Gal(b1-4)Glc
# How it was run: as §1
# [13] = target: Neu5Ac(a2-3)Gal(b1-3)[Fuc(a1-4)]GlcNAc(b1-3)Gal(b1-3)[Fuc(a1-4)]GlcNAc
# How it was run: as §1
# [14] = target: Neu5Ac(a2-3)Gal(b1-3)[Neu5Ac(a2-6)]GalNAc
# How it was run: as §1
# [15] = target: Neu5Ac(a2-3)Gal(b1-4)GlcNAc(b1-2)Man(a1-3)[Neu5Ac(a2-6)Gal(b1-4)GlcNAc(b1-2)Man(a1-6)]Man(b1-4)GlcNAc(b1-4)GlcNAc
# How it was run: as §1
# [16] = target: Neu5Ac(a2-3)Gal(b1-4)GlcNAc(b1-3)Gal(b1-4)GlcNAc
# How it was run: as §1
# [17] = target: Neu5Ac(a2-3)Gal(b1-4)GlcNAc6S
# How it was run: as §1
# [18] = target: Neu5Ac(a2-3)Gal(b1-4)[Fuc(a1-3)]GlcNAc(b1-6)[Neu5Ac(a2-3)Gal(b1-3)]GalNAc
# How it was run: as §1
# [19] = target: Neu5Ac(a2-3)Gal6S(b1-4)GlcNAc
# How it was run: as §1
# [20] = target: Neu5Ac(a2-6)Gal(b1-4)GlcNAc(b1-2)Man(a1-6)Man(b1-4)GlcNAc(b1-4)GlcNAc
# How it was run: as §1
# [21] = target: Neu5Ac(a2-8)Neu5Ac(a2-3)[GalNAc(b1-4)]Gal(b1-4)Glc
# How it was run: as §1
# [22] = target: Neu5Ac(a2-8)Neu5Ac(a2-8)Neu5Ac
# How it was run: as §1
binder,measurement,setting,value
B1,glycan array binding signal (z-score),[1],-0.115
same,glycan array binding signal (z-score),Fuc(a1-3)GlcNAc,-0.622
same,glycan array binding signal (z-score),[2],-0.6
same,glycan array binding signal (z-score),Gal(a1-3)GalNAc,-0.472
same,glycan array binding signal (z-score),Gal(b1-3)GalNAc,-0.469
same,glycan array binding signal (z-score),[3],0.396
same,glycan array binding signal (z-score),[4],-0.474
same,glycan array binding signal (z-score),[5],-0.364
same,glycan array binding signal (z-score),Gal3S(b1-3)GalNAc,-0.567
same,glycan array binding signal (z-score),Gal6S(b1-4)GlcNAc,-0.619
same,glycan array binding signal (z-score),[6],-0.622
same,glycan array binding signal (z-score),GlcA(b1-6)Gal,-0.085
same,glycan array binding signal (z-score),[7],-0.574
same,glycan array binding signal (z-score),[8],-0.267
same,glycan array binding signal (z-score),[9],0.631
same,glycan array binding signal (z-score),[10],-0.605
same,glycan array binding signal (z-score),Kdn(a2-3)Gal(b1-3)GalNAc,-0.286
same,glycan array binding signal (z-score),[11],0.193
same,glycan array binding signal (z-score),Man(a1-3)[Man(a1-6)]Man,-0.644
same,glycan array binding signal (z-score),[12],-0.275
same,glycan array binding signal (z-score),[13],5.53
same,glycan array binding signal (z-score),[14],2.8
same,glycan array binding signal (z-score),[15],6.62
same,glycan array binding signal (z-score),[16],4.64
same,glycan array binding signal (z-score),[17],2.73
same,glycan array binding signal (z-score),[18],0.955
same,glycan array binding signal (z-score),[19],6.38
same,glycan array binding signal (z-score),[20],1.84
same,glycan array binding signal (z-score),[21],-0.257
same,glycan array binding signal (z-score),[22],0.113
